What all share (test): NCI-60 one-dose screen, 48 h (100 = growth as untreated, 0 = no growth, -100 = all killed)
Details in all cases: 10 µM unless noted

The test system of assay [1] is NCI-H23 lung.
The test system of assay [2] is NCI-H226 lung.
Assay [3] deals with NCI-H322M lung.
Assay [4] has as its system HOP-62 NSCLC.
Assay [5] has as its system NCI-H460 lung.
Assay [6] has as its system HOP-92 NSCLC.
Assay [7] deals with NCI-H522 lung.
For assay [8], the system named is A549/ATCC NSCLC.
In assay [9] the test system is 786-0 renal.
Assay [10] deals with COLO 205 colon.

About 83,000 compounds went through this panel and 20% of them were active in at least one assay; those are over-represented in the sample as a whole.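 Growth was measured after 48 h exposure to one concentration of compound in 96-well plates. Values under 10 count as active.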 A number with no mark means an inactive call. Active and inactive are the calls of the source.

Take `CC1=NOCC(=O)N1`: the growth in assay [1] is 106%; in [2] it was 102%; in assay [3] it was 111%; in [4] it was 105%; in assay [5], 107%; in assay [6] it was 96%. For the same molecule, the growth in assay [7] is 92.8%; in [8], 89.7%; in assay [9] it was 101%; in assay [10], 108%.
As to `Fc1ccc2c(CN3CCO[C@H](COc4cccc(Cl)c4)C3)c[nH]c2c1`, the growth in assay [1] is 75.5%; in assay [2], 64.9%; in assay [3] it was 74.6%; in [4], 22%; in assay [5], 30.2%; in assay [6], 45.2%. The growth in [7] is 36.3%; in assay [8], 44.4%; in assay [9] it was 27.2%; in assay [10], 69.1%.
In the case of `COc1ccc2c(c1)CCCC21C(=O)Nc2c(Cl)cccc21` (stereo not given), the growth in assay [1] was 86%; in assay [2] it was 85.9%; in [3], 88.1%; in assay [4], 55.7%; in [5], 94.4%; in assay [6], 72.3%. The growth in assay [7] is 27.7%; in [8], 68.7%; in assay [9] it was 78.9%; in assay [10], 80.6%.
As to `CC(=O)OC1Oc2ccccc2-c2oc3nc(=N)n(C)c-3cc21` (stereo not given), the growth in assay [1] was 103%; in assay [2], 117%; in assay [3], 123%; in assay [4], 91.9%; in assay [5], 112%; in assay [6] it was 99.1%. Besides, the growth in assay [7] is 98.1%; in assay [8], 119%; in assay [9] it was 103%; in assay [10], 119%.
For `O=C1c2ccccc2C2N1CCC1CCc3ccccc3N12` (stereo not given), the growth in assay [1] was 99.5%; in assay [2], 90.2%; in assay [3], 85.4%; in assay [4], 108%; in assay [5], 104%; in [6], 73.6%. The growth is 84.8% in [7], 99.1% in assay [8], 99.7% in assay [9] and 112% in assay [10].
Turning to `CC(=O)O[C@H]1[C@H](CC#CC#CC[C@@H]2C[C@]3(C)[C@H]4CC=C5[C@H]6[C@@H](C)[C@H](C)CC[C@]6(C(=O)NCCCCCCCCN)CC[C@@]5(C)[C@]4(C)CC[C@H]3C(C)(C)[C@H]2OC(C)=O)C[C@]2(C)[C@H]3CC=C4[C@H]5[C@@H](C)[C@H](C)CC[C@]5(C(=O)NCCCCCCCCN)CC[C@@]4(C)[C@]3(C)CC[C@H]2C1(C)C`, the growth in assay [1] is 99.1%; in assay [2], -83.5% (active); in assay [3] it was 106%; in assay [4], 96.7%; in assay [5] it was 103%; in assay [6], 92.3%. The growth in assay [7] was 106%; in assay [8], 102%; in [9], 103%; in [10], 114%.
`Cc1cc(C)cc(Nc2cc(C)nc3nc(C(F)(F)F)nn23)c1`: the growth in assay [1] is 40%; in assay [2] it was 37.8%; in assay [3] it was 25%; in assay [4], 47.8%; in assay [5], 11%; in [6], 69.8%. In addition, the growth in assay [7] was 6.54% (active); in [8], 27.5%; in [9] it was 36.6%; in assay [10], 16.7%.
For the molecule `Cc1ccc(NC(=O)c2[nH]c(SCCN(C)C)nc2-c2ccc(F)cc2)cc1Nc1ccc2ncn(C)c(=O)c2c1`, the growth was 42.1% in assay [1]; 63.9% in [2]; 67% in assay [3]; 58.5% in assay [4]; 56.3% in [5]; 38.7% in [6]. Further, the growth in assay [7] was 69.5%; in assay [8], 40.3%; in [9], 72.8%; in assay [10] it was 14.5%.
For the molecule `N#Cc1c(NN)n(C2OC(CO)C(O)C2O)c2ncnc(N)c12` (stereo not given), the growth in assay [1] was 2.93% (active); in [2], 25.7%; in [3], -19.8% (active); in assay [4], -0.156% (active); in assay [5], -13.4% (active); in assay [6] it was -18.9% (active). The growth in assay [7] was -57% (active); in [8], 6.43% (active); in assay [9], 26.1%; in assay [10], -32.7% (active).
Regarding `CC(=O)N1N=C(c2ccc(C)cc2)CC1c1cn(-c2ccccc2)nc1-c1cccc(Nc2ccnc3cc(Cl)ccc23)c1` (stereo not given), the growth in [1] was 79.1%; in [2], 111%; in assay [3] it was 56.9%; in assay [4], -19.7% (active); in assay [5], 15.8%; in assay [6], 78.7%. The growth is 36% in [7], 68.4% in assay [8], 52.3% in [9] and 93.8% in assay [10].
As to `CC(C)OC(=O)c1ccc([N+](=O)[O-])cc1`, the growth in assay [1] is 103%; in assay [2], 106%; in assay [3], 111%; in assay [4], 110%; in assay [5], 109%; in assay [6] it was 84.1%. Besides, the growth is 105% in assay [7], 101% in assay [8], 109% in assay [9] and 123% in assay [10].
`Cc1nc2n[nH]c(N)c2nc1C`: the growth in assay [1] is 102%; in assay [2] it was 99.9%; in assay [3] it was 93.1%; in assay [4], 104%; in assay [5] it was 111%; in assay [6] it was 100%. Moreover, the growth in [7] was 93.9%; in assay [8] it was 99.2%; in assay [9], 105%; in assay [10], 109%.
For the molecule `N#Cc1nc(-c2ccc(Cl)cc2)cc(-c2ccc(Nc3nc(N4CCCCC4)nc(N4CCCCC4)n3)cc2)c1N`, the growth was 92.1% in assay [1]; 71.2% in assay [2]; 109% in [3]; 94.8% in [4]; 104% in [5]; 101% in [6]. Further, the growth in assay [7] was 96.9%; in [8], 106%; in assay [9], 103%; in [10], 113%.
`O=c1[nH]c2ccccc2n2cc3cccnc3c12`: the growth is 77.5% in [1]; 64.2% in assay [2]; 116% in [3]; 68.7% in [4]; 37.3% in assay [5]; 83.6% in assay [6]. The growth was 57.6% in assay [7], 83.5% in [8], 71.1% in assay [9] and 70% in assay [10].

These data come from PubChem BioAssay (NCI).
